# Only some compounds are listed: those with a hit (about 21% of all), similar ones and a draw of the others.
# IL1B secr inh: qHTS for Inhibitors of Inflammasome Signaling: IL-1-beta AlphaLISA Primary Screen; THP-1 LPS/ATP IL-1B secretion, AlphaLISA, 16 h; stronger effect = lower value; activity change, % at 57.5 µM; hit rate 4.7% among 360,000; AID 743279, 2014; in the data active means activity change below about -50%; inconclusive means mostly about -30% to -49%
#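 Secreted IL-1B measured by AlphaLISA bead assay after 16 h compound exposure of THP-1 cells; compounds (final up to 57.5 uM) added 1 h before LPS (250 ng/mL) and ATP (1.25 mM) stimulation; lower signal means less secretion.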
# ELG1 repair inh: qHTS screen for small molecules that inhibit ELG1-dependent DNA repair in human embryonic kidney (HEK293T) cells expressing luciferase-tagged ELG1. HEK293T ELG1-luciferase reporter, luminescence, 16 h; DNA damage induced by 5-fluorouridine. Potency, µM (titrated, usually from 46.1 µM), for the others: at the highest dose activity change, negative = inhibition, usual class: inhibitors. hit rate 2.3% among 330,000. AID 504467, 2011; further: potency means the concentration at half of the fitted maximal effect; nearly all actives have a fitted effect of over 55% in size
#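 Cells (2,000 per well) received 5-fluorouridine plus test compound or DMSO and were incubated 16 hr at 37 °C, 5% CO2. Luciferase activity was read by luminescence 30 min after ONE-Glo addition; signal suppression marked inhibition of damage-induced ELG1 function.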
# DT40 TDP1 no CPT: qHTS for Inhibitors of human tyrosyl-DNA phosphodiesterase 1 (TDP1): qHTS in cells in absence of CPT; DT40 Tdp1-/- hTDP1 cells, no CPT, ATP luminescence, 48 h; Potency, µM (titrated, usually from 46.2 µM), inactives show at the top dose activity change, negative = growth inhibition, actives largely listed as inhibitors; hit rate 15% among 420,000; AID 686978, 2013; further: potency means the concentration at half of the fitted maximal effect; nearly all actives have a fitted effect of over 55% in size
#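 Chicken DT40 Tdp1-/- cells complemented with human TDP1, screened without camptothecin (DMSO vehicle only), 400 cells/well. Compounds pin-transferred, cells incubated at 37 °C for at least 48 hr. Growth read as ATP-dependent luminescence (CellTiter-Glo, 30 min at RT).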
# Gal4-VP16 FLuc: VP16 counterscreen qHTS for inhibitors of ROR gamma transcriptional activity. Drosophila S2 Gal4-VP16 UAS-luciferase, luminescence, 20 h. Potency, µM (top dose mostly 53.6 µM), inactives show at the highest dose activity, negative = inhibition, most hits filed as inhibitors. hit rate 3.5% among 310,000;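 further: Gal4-VP16 expression switched on by copper sulfate through the metallothionein promoter; potency means the concentration at half of the fitted maximal effect; nearly all actives have a fitted effect of over 50% in size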
# RORgamma inh: qHTS for inhibitors of ROR gamma transcriptional activity; Nuclear receptor ROR-gamma (Mus musculus), P51450; Drosophila S2 Gal4-RORgamma UAS-luciferase reporter, 20 h; Potency, µM (titrated, usually from 53.6 µM), for inactives: top-dose activity change, negative = inhibition, usual class: inhibitors; hit rate 5.4% among 310,000; further: potency means the concentration at half of the fitted maximal effect; nearly all actives have a fitted effect of over 60% in size
# Target sequence (P51450 whole entry, looked up, the tested form may be a part): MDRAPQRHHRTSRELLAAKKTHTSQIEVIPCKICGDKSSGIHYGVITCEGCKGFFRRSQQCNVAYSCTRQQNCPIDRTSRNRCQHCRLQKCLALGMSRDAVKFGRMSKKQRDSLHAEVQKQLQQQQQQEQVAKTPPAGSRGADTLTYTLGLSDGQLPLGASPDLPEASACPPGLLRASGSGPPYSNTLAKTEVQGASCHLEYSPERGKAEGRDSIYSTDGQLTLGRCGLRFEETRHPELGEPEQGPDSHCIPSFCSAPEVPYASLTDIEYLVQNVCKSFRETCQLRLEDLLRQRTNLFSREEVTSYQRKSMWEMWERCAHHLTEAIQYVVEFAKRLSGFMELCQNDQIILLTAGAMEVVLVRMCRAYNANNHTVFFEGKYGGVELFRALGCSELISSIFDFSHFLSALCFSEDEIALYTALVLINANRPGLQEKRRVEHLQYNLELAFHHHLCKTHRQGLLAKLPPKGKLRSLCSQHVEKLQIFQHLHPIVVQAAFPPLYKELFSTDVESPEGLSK
#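 Read-out: Photinus luciferase luminescence; inhibitors lower reporter signal. Insect Schneider cells with Gal4-ROR gamma fusion under metallothionein promoter, UAS reporter; 700 uM final copper sulfate induction, 20 hr, ambient temperature.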
# TDP1 cell CPT: qHTS for Inhibitors of human tyrosyl-DNA phosphodiesterase 1 (TDP1): qHTS in cells in presence of CPT. chicken DT40 Tdp1-/-;hTDP1 cells + 20 nM CPT, ATP luminescence, 48 h. Potency, µM (doses to about 46.2 µM), inactives show top-dose activity change, negative = growth inhibition, usual class: inhibitors. hit rate 12% among 420,000. AID 686979, 2013; further: potency means the concentration at half of the fitted maximal effect; nearly all actives have a fitted effect of over 55% in size
#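 Cell growth measured by CellTiter-Glo luminescence after a minimum 48 h, 37 C compound exposure with 20 nM CPT in Tdp1-knockout DT40 cells stably expressing hTDP1, seeded 400/well; qHTS titration format.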
# Numbers without * were called inactive; ? = inconclusive; / = no result given; [ ] = another dose, or the depositor's remark. Unless noted, the call rests on the fitted dose curve; in most records, active means well fitted curve in the direction sought with a large enough effect; inconclusive means small, poorly fitted or top-dose-only effect, or another doubt; inactive means no such curve, though single readings can be large; an effect the other way counts as inactive or inconclusive. On the % scale 0 is the no-effect control and ±100 the full control effect.
SMILES,IL1B secr inh,ELG1 repair inh,DT40 TDP1 no CPT,Gal4-VP16 FLuc,RORgamma inh,TDP1 cell CPT
O=c1c(-c2cccc(F)c2)nc2cncnc2n1Cc1ccccc1,/,/,16µM*,8%,12%,?
Cc1cnc(CNc2nc(-c3ccccc3Cl)nc3ccccc23)cn1,/,/,-14%,-21%,7%,-15%
CCOC(=O)c1c(OCC)[nH]c2c1cc(O)c1ccccc12,-18,21µM*,18µM*,?,?,16µM*
Cc1ccccc1NC(=O)c1sc2nc3c(c(-c4ccco4)c2c1N)CCCC3,?,?,?,2%,9%,16µM*
Cc1ccc(CN2CCN(C3CCN(C(=O)Nc4ccc(C)cc4Cl)CC3)C(=O)C2=O)cc1,/,/,?,/,/,-12%
CCOC(=O)C(CCc1ccccc1)NC1CCc2ccccc2N(CC(=O)O)C1=O (stereo not drawn),/,/,/,-28%,-7%,/
O=C(C1CC1)N1CCN(c2ccc([N+](=O)[O-])cc2-n2cccc2)CC1,-6,?,13µM*,-20%,39%,12µM*
Cc1nc2c(-c3ccc(F)cc3)cnn2c(N)c1-c1ccc(F)cc1,-67*,?,4.6µM*,-14%,-26%,21µM*
Cc1ccc(S(=O)(=O)NNc2c3ccccc3nc3ccc(Cl)cc23)cc1,-23,/,8.2µM*,/,/,23µM*
Cc1ccc(CNC(=O)N2CCC(CN3CCC(C)CC3)CC2)cc1,/,/,-15%,/,/,-2%
Cc1cc(F)ccc1-c1cc(C(=O)NCc2ccco2)[nH]n1,?,/,-10%,/,/,-2%
OCc1cc([C@@H](O)CNCCCCCCOCCCCc2ccccc2)ccc1O,/,/,11µM*,-23%,?,9.4µM*
CCOC(=O)c1c(C)nc2c(c1-c1ccccc1)C(=O)c1ccccc1-2,-54*,?,?,-1%,10%,?
COc1ccc(CNC(=O)c2ccc3c(Cl)c4c(nc3c2)CCCC4)c(OC)c1,/,/,23µM*,/,/,?
C/C(=N\NC(=O)c1ccc(O)cc1)c1cc2ccccc2o1,-7,?,?,10µM*,6.3µM*,-10%
O=C(Nc1ccccc1)C(=O)Nc1ccccn1,11,?,-22%,5µM*,2.2µM*,-5%
COc1cccc(CNCCO)c1OCc1ccc(Cl)cc1,-4,-22%,-30%,0%,10%,?
Cc1ccc(-n2nnnc2SCC(=O)NC2CCCc3ccccc32)cc1 (stereo not drawn),1,0%,18µM*,1%,34%,?
CC(C)(C)OC(=O)N1CCC[C@H]1c1nnc(SCc2ccccc2Cl)o1,0,11%,?,-8%,5%,?
C[C@@H]1CN([C@H](C)CO)C(=O)CCCn2cc(nn2)CO[C@H]1CN(C)C(=O)Nc1ccc(C(C)(C)C)cc1,2,/,-6%,/,/,-22%
COc1ccc(-c2nn(-c3ccccc3)cc2CO)cc1OC,-11,?,-27%,2%,-15%,?

# Screens (PubChem)
